Experimental data reported in PubChem BioAssay (NCI).
Several values for one entry are separate records, joined by “and”; a condition that tells them apart may be missing. Equal entries are not always repeated. About 79,000 compounds went through this panel and 15% of them were active in at least one assay; those are over-represented in the sample as a whole. A structure can be active in one record and inactive in another. Activity calls are given as the source filed them. Cut-off read from the data, not from the text of the source: active = growth inhibition above about 70%; inactive = the rest.

How the values were obtained:
[1] = NCI Yeast Anticancer Drug Screen. Data for the rad50 strain (AID 155);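 note: 0% = growth of vehicle-only cultures of the same strain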; settings: S. cerevisiae rad50 strain growth inhibition, stronger effect = higher value; at 50.0 µM unless noted
Outline: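 Inhibition values express reduced yeast growth in compound-treated cultures relative to vehicle-treated controls.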

[2] = NCI Yeast Anticancer Drug Screen. Data for the mec2-1 strain (AID 157); settings: S. cerevisiae mec2-1 strain, stronger effect = higher value; at 50.0 µM unless noted
Outline: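 Each compound was tested on mec2-1 yeast, a strain altered in DNA damage repair or cell cycle control. Growth inhibition is reported relative to vehicle.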

[3] = NCI Yeast Anticancer Drug Screen. Data for the sgs1 mgt1 strain (AID 161);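 note: 0% = growth of cultures given vehicle only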; settings: S. cerevisiae sgs1 mgt1 strain, stronger effect = higher value; at 50.0 µM unless noted
Outline: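 Inhibition of yeast growth, normalised to vehicle-treated controls, is reported for a strain bearing genetic alterations in DNA damage repair.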

[4] = NCI Yeast Anticancer Drug Screen. Data for the cln2 rad14 strain (AID 165);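 note: 0% = growth equal to vehicle treated cultures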; settings: S. cerevisiae cln2 rad14 strain, stronger effect = higher value; at 50.0 µM unless noted
Outline: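 Test compounds were added to cln2 rad14 yeast cultures; inhibition of growth was then determined by comparison with vehicle treatment.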

[5] = NCI Yeast Anticancer Drug Screen. Data for the bub3 strain (AID 167); settings: S. cerevisiae bub3 mutant strain, stronger effect = higher value; at 50.0 µM unless noted
Outline: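 Steps: expose the mutant yeast strain to compound; grow alongside vehicle-treated cultures; measure growth; express inhibition against the vehicle cultures.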

[6] = NCI Yeast Anticancer Drug Screen. Data for the mlh1 rad18 strain (AID 175); settings: S. cerevisiae mlh1 rad18 strain growth inhibition, stronger effect = higher value; at 50.0 µM unless noted
Outline: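 Inhibition values reflect reduced growth of mutant yeast versus vehicle-treated controls following compound exposure; the mutations affect DNA damage repair.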

Row | Structure (SMILES) | growth inhibition [1] | growth inhibition [2] | growth inhibition [3] | growth inhibition [4] | growth inhibition [5] | growth inhibition [6]
1 | CCOC(=O)c1c(C)nc(C)c(C(=O)OCC)c1-c1ccc(N(C)C)cc1 | 3.7% (inactive) and -7.5% (inactive) | 1.75% (inactive) and 1.25% (inactive) | 84% (active) and -1.3% (inactive) | -4.4% (inactive) and -6.05% (inactive) | 1.8% (inactive) and -14.7% (inactive) | 4.05% (inactive) and 5.25% (inactive)
2 | CSC(=S)OC(C)CC(C)C (stereo not given) | 37.6% (inactive) | -3.95% (inactive) | 30.7% (inactive) | -12.1% (inactive) | 6.95% (inactive) | 25.5% (inactive)
3 | CCOC(=O)C(CCc1ccccc1[N+](=O)[O-])(CCc1ccccc1[N+](=O)[O-])C(=O)OCC | 12.3% (inactive) | -0.7% (inactive) | 6.35% (inactive) | -9% (inactive) | 10.7% (inactive) | 37.7% (inactive)
4 | CNC(=O)N(CCCCC(NC(C)=O)C(=O)NCc1ccccc1)Cc1ccccc1 (stereo not given) | -12.3% (inactive) | -23.2% (inactive) | -15.8% (inactive) | -12.4% (inactive) | -7.1% (inactive) | -12.8% (inactive)
5 | O=C1CCc2nc(-c3ccccc3)ncc21 | 9.25% (inactive) | 0% (inactive) | 1.95% (inactive) | -5.55% (inactive) | -2.2% (inactive) | -0.8% (inactive)
6 | Cc1cc([N+](=O)[O-])ccc1NC(=O)n1nnc2cc(Cl)ccc21 | -5.55% (inactive) | 0.35% (inactive) | -5.85% (inactive) | 1.1% (inactive) | 21% (inactive) | 6.9% (inactive)
7 | Nc1nc(N)c(N=O)c(Nc2ccccc2)n1 | 7.75% (inactive) | 6.9% (inactive) | -8.35% (inactive) | 0.45% (inactive) | 41.6% (inactive) | 43.4% (inactive)
8 | CNC(=O)Nc1c(C)cccc1C | 0.05% (inactive) | 6.1% (inactive) | -0.2% (inactive) | -26.2% (inactive) | 0.05% (inactive) | 4.05% (inactive)
9 | CCOc1ccc(NC(N)=O)cc1 | -44.5% (inactive) | -9.85% (inactive) | -14.5% (inactive) | -3.7% (inactive) | -2.55% (inactive) | 15.2% (inactive)
10 | CSC1N=CNc2c1sc(=S)n2-c1ccccc1 (stereo not given) | -20.8% (inactive) | 7.75% (inactive) | 15.9% (inactive) | -3.9% (inactive) | -2.85% (inactive) | -1.85% (inactive)
11 | O=C(Nc1ccc2c(c1)Cc1ccccc1-2)c1cccc2ccccc12 | -4.05% (inactive) | -20.8% (inactive) | 0.4% (inactive) | -47% (inactive) | 12.2% (inactive) | -5.2% (inactive)
12 | O=C(O)c1cccc(OCCO)c1 | -10% (inactive) | -11.2% (inactive) | -35.8% (inactive) | -26.4% (inactive) | -17.9% (inactive) | -29.9% (inactive)
13 | Cc1c(NC(=O)CSC(=S)N(C)C)c(=O)n(-c2ccccc2)n1C | -1.1% (inactive) | -2.45% (inactive) | -18.4% (inactive) | 6.75% (inactive) | -35.8% (inactive) | -53.4% (inactive)
14 | O=C1/C(=N\[O-])C(S(=O)(=O)[O-])=Cc2cc(S(=O)(=O)[O-])cc(O)c21.O=C1/C(=N\[O-])C(S(=O)(=O)[O-])=Cc2cc(S(=O)(=O)[O-])cc(O)c21.[Cu+2] | -1.8% (inactive) | 8.1% (inactive) | -0.65% (inactive) | -11.7% (inactive) | -2.4% (inactive) | -19.5% (inactive)
15 | CC(=O)NCCc1ccccc1 | -18.2% (inactive) | 20.9% (inactive) | 3.2% (inactive) | -19.3% (inactive) | 10% (inactive) | -0.1% (inactive)
16 | COc1ccc(NC(=O)c2ccc(OC)cc2)cc1 | 0.7% (inactive) | -8.9% (inactive) | 5.2% (inactive) | 1.95% (inactive) | 7.85% (inactive) | -3.7% (inactive)
17 | COC(=O)/C(=C(\C)NC(C)=O)c1c(C(=O)OC)[nH]c2ccccc12 | -6.85% (inactive) | -12.5% (inactive) | -9.15% (inactive) | 4.15% (inactive) | -3% (inactive) | -111% (inactive)
18 | O=C1OCC/C1=C\c1ccc2c(c1)OCO2 | 40.4% (inactive) | -26.5% (inactive) | 20% (inactive) | -2.85% (inactive) | -10.2% (inactive) | -2.4% (inactive)
19 | CC(C)CCC(C)C1CCC2C3CCC4CC(=O)CC4(C)C3CCC12C (stereo not given) | -13.5% (inactive) | 7.2% (inactive) | -20.1% (inactive) | -10.4% (inactive) | -11.6% (inactive) | 2.85% (inactive)
20 | N#Cc1ccc2c(c1)-c1cc(C#N)ccc1C2c1ccccc1 | 8.95% (inactive) | -10.8% (inactive) | -3.45% (inactive) | -42.5% (inactive) | -4.8% (inactive) | -6.95% (inactive)

Row | Structure (SMILES) | growth inhibition [1] | growth inhibition [2] | growth inhibition [3] | growth inhibition [4] | growth inhibition [5] | growth inhibition [6]
21 | CC1(O)CC(=O)c2c(cc3ccc(-c4c5c(c(O)c6c(O)cccc46)C(=O)CC(C)(O)C5)c(O)c3c2O)C1 (stereo not given) | 54.1% (inactive) | 48.1% (inactive) | 35.5% (inactive) | 23.8% (inactive) | 19.7% (inactive) | 9.95% (inactive)
22 | NC(=O)c1ccccc1NC(=O)C(=O)C(C(=O)c1ccc(Cl)c(Cl)c1)C1OC(=O)c2ccccc21 (stereo not given) | 53.2% (inactive) | 46.9% (inactive) | 32.9% (inactive) | 67.5% (inactive) | 57.9% (inactive) | 44.6% (inactive)
23 | CC1/C(=N\O)CC2C3(C)CCC2(C(C)C(=O)O)C(=O)C13 (stereo not given) | 4.75% (inactive) | 9.1% (inactive) | 2.2% (inactive) | 8.55% (inactive) | 8.9% (inactive) | 20.6% (inactive)
24 | COC(=O)c1ccc(-n2cc(C(=O)OC)c([N+]#N)c2[O-])cc1 | 9.4% (inactive) | 11.6% (inactive) | -13.6% (inactive) | -13.6% (inactive) | 18.9% (inactive) | 16.6% (inactive)
25 | Cn1c(=O)[nH]c2ccc(Cl)cc2c1=O | 2.75% (inactive) | -5.85% (inactive) | -3.25% (inactive) | -67.8% (inactive) | 8.15% (inactive) | 5.85% (inactive)
26 | O=c1[nH]c(/C=C/c2ccccc2)c([N+](=O)[O-])c(=O)[nH]1 | -7% (inactive) | 2.9% (inactive) | -12.7% (inactive) | -19.6% (inactive) | 26.6% (inactive) | 16.8% (inactive)
27 | Cc1ccc(S(=O)(=O)OCC2C3C=CC(C4C=CC43)C2COS(=O)(=O)c2ccc(C)cc2)cc1 (stereo not given) | -4.25% (inactive) | -0.65% (inactive) | -10% (inactive) | -25.3% (inactive) | 11.8% (inactive) | -0.4% (inactive)
28 | Cn1cc(Cc2ccccc2)c(=O)[nH]c1=O | 6.25% (inactive) | -4.4% (inactive) | 2.05% (inactive) | -34.6% (inactive) | -4.85% (inactive) | 7.6% (inactive)
29 | CC1(c2ccccc2)CC/C(=C/c2ccccc2)C1=O (stereo not given) | -5.4% (inactive) | 10.1% (inactive) | 25.9% (inactive) | -43.5% (inactive) | 33.3% (inactive) | 18.3% (inactive)
30 | CC(=O)c1ccc(N=CC2CCCCC2=O)cc1 (stereo not given) | -8.35% (inactive) | 2.7% (inactive) | 17.1% (inactive) | -30.1% (inactive) | -2.9% (inactive) | -13.9% (inactive)
31 | COc1cccc(/C=C/c2ccnnc2)c1 | 4.3% (inactive) | -2.8% (inactive) | -7.55% (inactive) | -7.65% (inactive) | 16.9% (inactive) | -3.85% (inactive)
32 | c1ccc(C2c3ccccc3CN2c2ccccc2)cc1 (stereo not given) | 25.4% (inactive) | 6.2% (inactive) | 11.4% (inactive) | 9.4% (inactive) | 23.1% (inactive) | 2.35% (inactive)
33 | [O-][N+](=Nc1ccc2c(c1)Cc1ccccc1-2)c1ccc2c(c1)Cc1ccccc1-2 | 25.7% (inactive) | -20.2% (inactive) | 25.1% (inactive) | -19.1% (inactive) | 0.35% (inactive) | -7% (inactive)
34 | CCOC(=O)CN(Cn1cncn1)Cn1cncn1 | 26% (inactive) | 5.55% (inactive) | 22.2% (inactive) | -30.2% (inactive) | -43.4% (inactive) | 10.8% (inactive)
35 | O=C(O)c1cccc(-c2ccccc2)c1O.O=C(O)c1cccc(-c2ccccc2)c1O.[Cu] | 41.2% (inactive) | 39.5% (inactive) | 21.6% (inactive) | 2.6% (inactive) | 33.9% (inactive) | 32.4% (inactive)
36 | Nc1ccccc1SC1CC(=O)N(c2ccc3c(c2)OCO3)C1=O (stereo not given) | 6.55% (inactive) | 8.85% (inactive) | 20.4% (inactive) | 16.4% (inactive) | 8.35% (inactive) | 16.3% (inactive)
37 | Clc1cccc(C2SCc3nc4ccccc4n32)c1 (stereo not given) | 17% (inactive) | -3.95% (inactive) | 46.1% (inactive) | 15.3% (inactive) | 5.9% (inactive) | 32.1% (inactive)
38 | CC1=C(C(=O)Nc2ccccc2)C(c2ccc3c(c2)OCO3)C(C(=O)Nc2ccccc2)=C(C)N1 | 38.3% (inactive) | 33.5% (inactive) | 10.5% (inactive) | 17.1% (inactive) | 38.5% (inactive) | 27.1% (inactive)
39 | [S-]c1n[n+](-c2ccccc2)cs1 | 2.95% (inactive) | 2.1% (inactive) | 0.15% (inactive) | -5.25% (inactive) | -23% (inactive) | 3.1% (inactive)
40 | COc1ccc2nc3cc([N+](=O)[O-])ccc3c(NCCCN(CCO)CCO)c2c1 | -6.7% (inactive) | -1.75% (inactive) | 6.9% (inactive) | 1.75% (inactive) | 7.75% (inactive) | 2.6% (inactive)
